Laboratory results taken from PubChem BioAssay.

target: Tumor necrosis factor receptor superfamily member 10B (Homo sapiens) (UniProt O14763); assay: viability loss of caspase-8 NB7 cells with TRAIL – with/without TRAIL, luminescence panel, confirmation (AID 651596); conditions: NB7 neuroblastoma + caspase-8, TRAIL sensitization, NB7 Caspase-8, with TRAIL, mean of runs, at 10 µM, stronger effect = higher value
Sequence (O14763 whole entry, looked up): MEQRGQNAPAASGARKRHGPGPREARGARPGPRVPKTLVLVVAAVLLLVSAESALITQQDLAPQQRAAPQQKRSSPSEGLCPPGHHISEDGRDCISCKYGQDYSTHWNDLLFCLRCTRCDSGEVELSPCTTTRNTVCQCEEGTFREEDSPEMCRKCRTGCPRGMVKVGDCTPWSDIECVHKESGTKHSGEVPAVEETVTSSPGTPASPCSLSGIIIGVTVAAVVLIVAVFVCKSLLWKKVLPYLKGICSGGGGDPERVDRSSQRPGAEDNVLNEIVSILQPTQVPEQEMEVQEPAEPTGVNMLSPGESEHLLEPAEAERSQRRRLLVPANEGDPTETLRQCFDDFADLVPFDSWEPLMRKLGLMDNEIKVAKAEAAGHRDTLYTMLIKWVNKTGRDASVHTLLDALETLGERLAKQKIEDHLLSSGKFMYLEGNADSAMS

Q: With Nc1nccc(-c2cc(-c3ccc(Cl)cc3Cl)no2)n1 as the compound, how does the activity read?
A: The activity was 62.4%.

Q: Which activity does the source give for Nc1ccc(C(=O)NN2C(=O)[C@H](Cl)C2c2ccc(Cl)cc2)cc1 (stereo not given in full) here?
A: Its activity is 99.3%.

Q: For O=C(Oc1cccc(/C=N/NC(=O)c2ccccn2)c1)c1ccc([N+](=O)[O-])cc1, which activity is on record?
A: The activity was 42.9%.

Q: With Clc1ccc(-c2nc3n(n2)Cc2ccccc2-3)cc1 as the compound, how does the activity read?
A: The activity was 65.8%.

Q: With O=C(/C=C/NNC(=O)c1ccccc1)c1ccc([N+](=O)[O-])cc1 as the compound, how does the activity read?
A: The activity was 21.4%.

Q: With Cn1nccc1C(=O)Oc1cccc(/C=N/NC(=O)c2ccccc2O)c1 as the compound, how does the activity read?
A: The activity was 44.5%.

Q: Which activity does the source give for Cc1c(C(=O)N2CCc3ccccc32)oc2ccccc12 here?
A: Its activity is 48.2%.

Q: For Cc1ccc2cc(NC(=O)c3cccc(F)c3)ccc2n1, which activity is on record?
A: Its activity is 21.3%.

Q: For CCN(CC)CCN1C(=O)/C(=C\c2ccc(Cl)c([N+](=O)[O-])c2)SC1=Nc1ccc(OC)cc1, which activity is on record?
A: The activity was 82.2%.

Q: Which activity does the source give for O=C(Nc1nnc(SCC(=O)N2CCOCC2)s1)c1ccccc1 here?
A: Its activity is 80%.

Q: Which activity does the source give for COc1ccc(C(=O)Nc2nnc(SCC(=O)NC3CCCC3)s2)c(OC)c1 here?
A: The activity was 74.1%.

Q: With CCOc1ccc(/C=N/Nc2ccccn2)cc1 as the compound, how does the activity read?
A: Its activity is 53.4%.

Q: Which activity does the source give for CN(Cc1ccccc1)C(=O)c1ccc(Nc2nc(C(N)Cc3ccc(C(F)(F)F)cc3)cs2)nc1 (stereo not given) here?
A: The activity was 93%.

Q: Which activity does the source give for CCOc1ccc(C(=O)Nc2cc(C)c3c(=O)oc4ccccc4c3n2)cc1 here?
A: The activity was 61.2%.

Q: With Fc1ccc(-c2nc(-c3cnccn3)no2)c(Cl)c1 as the compound, how does the activity read?
A: Its activity is 59.1%.

Q: For O=C(Nc1ccc2c(c1)OCCO2)Nc1ccc2c(c1)OCO2, which activity is on record?
A: The activity was 81.4%.

Q: Which activity does the source give for O=C(Nc1ccc2c(c1)nc1n2CCSC1)c1ccco1 here?
A: Its activity is 77.4%.

Q: With O=C(CCl)N1CCCC1c1ccc2c(c1)OCCO2 (stereo not given) as the compound, how does the activity read?
A: Its activity is 95.6%.

Q: Which activity does the source give for O=C(Nc1ccc(-c2nc3ccccc3[nH]2)cc1)C1CCCO1 (stereo not given) here?
A: Its activity is 79.5%.

Q: For COc1ccc(OC)c(Nc2nc(N)nc(CCl)n2)c1, which activity is on record?
A: Its activity is 99%.

Q: For CC(=O)CSc1ccc(-c2nc3ccccc3[nH]2)cn1, which activity is on record?
A: Its activity is 92.1%.

Q: Which activity does the source give for COc1cc(C(=O)Nc2nc3ccccc3[nH]2)ccc1OC(F)F here?
A: The activity was 78.9%.

Q: Which activity does the source give for O=C(c1ccncc1)N(Cc1cc2ccccc2[nH]c1=O)C1CCCCC1 here?
A: The activity was 72.5%.

Q: With C/C(=N\NC(=O)COc1ccc(C(C)(C)C)cc1)c1cc2ccccc2o1 as the compound, how does the activity read?
A: The activity was 89.2%.

Q: For CCOc1ccc2nc(NC(=O)c3ccco3)sc2c1, which activity is on record?
A: The activity was 74.4%.

Q: For COc1ccc(/C=C\c2nc(=O)c3ccccc3o2)cc1, which activity is on record?
A: Its activity is 72%.

Q: For COc1cccc2oc3ccc(C#Cc4ccccn4)cc3c(=O)c12, which activity is on record?
A: The activity was 71.8%.

Q: For COc1oc(C(=O)NC2CCCCC2)c(-c2ccc(Cl)cc2)c1S(=O)(=O)c1ccccc1, which activity is on record?
A: The activity was 97.8%.

Q: For O=C(CCl)N1c2ccccc2CCc2ccccc21, which activity is on record?
A: The activity was 99.8%.

Q: For O=C(Nc1ccc(N2CCN(C(=O)c3cccs3)CC2)cc1)c1ccc([N+](=O)[O-])o1, which activity is on record?
A: The activity was 86.7%.

Q: For NC(N)=Nc1ccc(C=C2C=Cc3ccccc32)cc1, which activity is on record?
A: The activity was 96.6%.

Q: For O=C(Nc1ccc(N2CCCCC2)cc1)c1ccccc1, which activity is on record?
A: The activity was 69.6%.

Q: For Cc1ccc2c(c1)N=C(c1ccccc1)CC(C(Cl)Cl)=N2, which activity is on record?
A: The activity was 29.4%.

Q: Which activity does the source give for Cc1occc1C(=O)O/N=C(\N)c1ccccc1 here?
A: The activity was 89.7%.

Q: With O=C(N/N=C/c1ccc[nH]1)c1ccc(COc2cccc3cccnc23)cc1 as the compound, how does the activity read?
A: Its activity is 71.5%.

Q: With CC1(C)N=C(N)N=C(N)N1c1cccc(C#N)c1 as the compound, how does the activity read?
A: The activity was 81.8%.

Q: Which activity does the source give for Cc1nc2cc(-c3ccccc3)nn2c(N)c1-c1ccccc1 here?
A: Its activity is 59%.

Q: Which activity does the source give for Cc1cc(C)c2sc(N(CCCN(C)C)C(=O)c3ccc(S(=O)(=O)N4CCc5ccccc5C4)cc3)nc2c1 here?
A: The activity was 93.1%.

Q: For Clc1ccccc1Nc1nnc(-c2ccncc2)s1, which activity is on record?
A: Its activity is 61.3%.

Q: With CC(C)CC(=O)Nc1ccc(-c2cn3ccsc3n2)cc1 as the compound, how does the activity read?
A: Its activity is 85.2%.

system: not listed separately; assay: as above; conditions: NB7 neuroblastoma + caspase-8, without TRAIL, NB7 Caspase-8, without TRAIL, mean of runs, at 10 µM

Q: For Nc1nccc(-c2cc(-c3ccc(Cl)cc3Cl)no2)n1, which activity is on record?
A: The activity was 56.9%.

Q: With Nc1ccc(C(=O)NN2C(=O)[C@H](Cl)C2c2ccc(Cl)cc2)cc1 (stereo not given in full) as the compound, how does the activity read?
A: The activity was 99.5%.

Q: For O=C(Oc1cccc(/C=N/NC(=O)c2ccccn2)c1)c1ccc([N+](=O)[O-])cc1, which activity is on record?
A: Its activity is 20.2%.

Q: Which activity does the source give for Clc1ccc(-c2nc3n(n2)Cc2ccccc2-3)cc1 here?
A: The activity was 76.6%.

Q: With O=C(/C=C/NNC(=O)c1ccccc1)c1ccc([N+](=O)[O-])cc1 as the compound, how does the activity read?
A: Its activity is 20%.

Q: With Cn1nccc1C(=O)Oc1cccc(/C=N/NC(=O)c2ccccc2O)c1 as the compound, how does the activity read?
A: Its activity is 13.6%.

Q: With Cc1c(C(=O)N2CCc3ccccc32)oc2ccccc12 as the compound, how does the activity read?
A: Its activity is 41%.

Q: For Cc1ccc2cc(NC(=O)c3cccc(F)c3)ccc2n1, which activity is on record?
A: The activity was 10.6%.

Q: With CCN(CC)CCN1C(=O)/C(=C\c2ccc(Cl)c([N+](=O)[O-])c2)SC1=Nc1ccc(OC)cc1 as the compound, how does the activity read?
A: The activity was 97.3%.

Q: With O=C(Nc1nnc(SCC(=O)N2CCOCC2)s1)c1ccccc1 as the compound, how does the activity read?
A: The activity was 77.4%.

Q: With COc1ccc(C(=O)Nc2nnc(SCC(=O)NC3CCCC3)s2)c(OC)c1 as the compound, how does the activity read?
A: The activity was 69.8%.

Q: Which activity does the source give for CCOc1ccc(/C=N/Nc2ccccn2)cc1 here?
A: The activity was 41.2%.

Q: With CN(Cc1ccccc1)C(=O)c1ccc(Nc2nc(C(N)Cc3ccc(C(F)(F)F)cc3)cs2)nc1 (stereo not given) as the compound, how does the activity read?
A: The activity was 98.2%.

Q: For CCOc1ccc(C(=O)Nc2cc(C)c3c(=O)oc4ccccc4c3n2)cc1, which activity is on record?
A: The activity was 62.1%.

Q: Which activity does the source give for Fc1ccc(-c2nc(-c3cnccn3)no2)c(Cl)c1 here?
A: The activity was 58.1%.

Q: With O=C(Nc1ccc2c(c1)OCCO2)Nc1ccc2c(c1)OCO2 as the compound, how does the activity read?
A: Its activity is 79.5%.

Q: For O=C(Nc1ccc2c(c1)nc1n2CCSC1)c1ccco1, which activity is on record?
A: The activity was 75.2%.

Q: For O=C(CCl)N1CCCC1c1ccc2c(c1)OCCO2 (stereo not given), which activity is on record?
A: The activity was 97.8%.

Q: Which activity does the source give for O=C(Nc1ccc(-c2nc3ccccc3[nH]2)cc1)C1CCCO1 (stereo not given) here?
A: Its activity is 71%.

Q: Which activity does the source give for COc1ccc(OC)c(Nc2nc(N)nc(CCl)n2)c1 here?
A: The activity was 97.5%.

Q: For CC(=O)CSc1ccc(-c2nc3ccccc3[nH]2)cn1, which activity is on record?
A: The activity was 92.5%.

Q: With COc1cc(C(=O)Nc2nc3ccccc3[nH]2)ccc1OC(F)F as the compound, how does the activity read?
A: Its activity is 69.4%.

Q: For O=C(c1ccncc1)N(Cc1cc2ccccc2[nH]c1=O)C1CCCCC1, which activity is on record?
A: Its activity is 78.4%.

Q: Which activity does the source give for C/C(=N\NC(=O)COc1ccc(C(C)(C)C)cc1)c1cc2ccccc2o1 here?
A: The activity was 84.2%.

Q: For CCOc1ccc2nc(NC(=O)c3ccco3)sc2c1, which activity is on record?
A: Its activity is 69.8%.

Q: For COc1ccc(/C=C\c2nc(=O)c3ccccc3o2)cc1, which activity is on record?
A: Its activity is 69.6%.

Q: For COc1cccc2oc3ccc(C#Cc4ccccn4)cc3c(=O)c12, which activity is on record?
A: The activity was 87.5%.

Q: Which activity does the source give for COc1oc(C(=O)NC2CCCCC2)c(-c2ccc(Cl)cc2)c1S(=O)(=O)c1ccccc1 here?
A: Its activity is 96.8%.

Q: Which activity does the source give for O=C(CCl)N1c2ccccc2CCc2ccccc21 here?
A: The activity was 99.7%.

Q: Which activity does the source give for O=C(Nc1ccc(N2CCN(C(=O)c3cccs3)CC2)cc1)c1ccc([N+](=O)[O-])o1 here?
A: The activity was 99.8%.

Q: For NC(N)=Nc1ccc(C=C2C=Cc3ccccc32)cc1, which activity is on record?
A: The activity was 68.5%.

Q: With O=C(Nc1ccc(N2CCCCC2)cc1)c1ccccc1 as the compound, how does the activity read?
A: Its activity is 58.5%.

Q: With Cc1ccc2c(c1)N=C(c1ccccc1)CC(C(Cl)Cl)=N2 as the compound, how does the activity read?
A: Its activity is 18%.

Q: With Cc1occc1C(=O)O/N=C(\N)c1ccccc1 as the compound, how does the activity read?
A: Its activity is 92.8%.

Q: For O=C(N/N=C/c1ccc[nH]1)c1ccc(COc2cccc3cccnc23)cc1, which activity is on record?
A: Its activity is 90.3%.

Q: With CC1(C)N=C(N)N=C(N)N1c1cccc(C#N)c1 as the compound, how does the activity read?
A: Its activity is 86.1%.

Q: Which activity does the source give for Cc1nc2cc(-c3ccccc3)nn2c(N)c1-c1ccccc1 here?
A: Its activity is 44.4%.

Q: For Cc1cc(C)c2sc(N(CCCN(C)C)C(=O)c3ccc(S(=O)(=O)N4CCc5ccccc5C4)cc3)nc2c1, which activity is on record?
A: The activity was 93.8%.

Q: Which activity does the source give for Clc1ccccc1Nc1nnc(-c2ccncc2)s1 here?
A: The activity was 63.3%.

Q: For CC(C)CC(=O)Nc1ccc(-c2cn3ccsc3n2)cc1, which activity is on record?
A: The activity was 88.2%.
